Screening data as filed in PubChem.
KKLEB tox: reduces viability of KKLEB cystic fibrosis airway cells; KKLEB CF airway cells viability, ATPlite luminescence, overnight; hits give low values; cells stimulated with P. aeruginosa culture filtrate; activity change (cytotoxicity), % at 5 µM; hit rate 0.36% among 360,000; AID 602141;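 active = corrected activity change at or below -50% at 5 µM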
HIF-2a block: blocks HIF-2a reporter activity; inhibition, % at 18.8 µM; hit rate 0.72% among 360,000; 786-0 RCC cells HIF-2a reporter, luciferase luminescence, overnight; AID 624352;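 active = inhibition of the luminescence signal of 40% or more relative to plate controls, in a single-dose primary screen at 18.75 µM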
TROY NFkB inh: TROY signaling inhibition; inhibition, % at 10 µM; hit rate 0.98% among 360,000; Q293 LMP1-TROYcd NF-kB luciferase reporter, 4 h; AID 1347056;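 active = compounds whose plate-normalised and pattern-corrected inhibition of the luciferase reporter signal at the single screening dose is 50% or more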
Peg3 promoter: Peg3 promoter activity inhibition; HeLa PEG-Prom luciferase reporter, luminescence, overnight; AID 588405; hit rate 1.7% among 360,000; inhibition, % at 20 µM;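 active = inhibition of at least 50% at 20 µM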
CF NFkB inh: blocks PAF-induced NF-kB reporter in cystic fibrosis cells; KKLEB NF-kB-GFP reporter, GFP fluorescence overnight; inhibition, % at 5 µM; hit rate 0.86% among 360,000;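 active = at least 50% inhibition at 5 µM, scaled per plate between neutral and stimulator controls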;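 also: PAF is a Pseudomonas aeruginosa culture filtrate used as stimulus; plate controls were PAF-stimulated DMSO wells for no effect and unstimulated DMSO wells for full effect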
TWEAK-Fn14 inh: blocks TWEAK-Fn14 interaction in a reporter cell assay | TWEAK-stimulated Fn14 reporter cells, luciferase luminescence, 8 h | inhibition, % at 10 µM | hit rate 2% among 360,000 | AID 1159606; in the data active = inhibition above about 50%
Starred values were filed as active, the others as inactive; nt = not tested or not shown. An excerpt weighted towards active compounds, which were near 4% of everything screened.

SMILES	KKLEB tox	HIF-2a block	TROY NFkB inh	Peg3 promoter	CF NFkB inh	TWEAK-Fn14 inh
O=C(Nc1cc(-c2ccccc2)nn1C1CCCCC1)c1ccc(Cl)cc1	-2.8	10.5	53.7*	2.7	18.8	14.3
O=C(N/N=C1\CCc2ccccc21)c1ccccc1Cl	-13.8	-237.7	-34.8	-245.8	-12.0	-11.9
CCCCC1CCC(c2nc(-c3ccccn3)no2)CC1 (centres undefined)	-5.8	-63.6	25.4	-121.8	0.0	55.5*
Cc1ccc(S(=O)(=O)CCC(=O)c2cccc([N+](=O)[O-])c2)cc1	4.8	37.1	-4.1	109.9*	-0.5	4.2
C[C@H](CO)N1C[C@H](C)[C@@H](CN(C)Cc2ccc(-c3ccccc3)cc2)Oc2c(NC(=O)Nc3ccc4c(c3)OCO4)cccc2C1=O	-2.0	-46.5	16.0	94.0*	6.4	21.6
COc1ccc(/C=N/NC(=O)c2ccc3ccccc3c2)cc1OS(=O)(=O)c1ccc(NC(C)=O)cc1	-13.4	-13.8	36.8	61.5*	61.1*	52.4*
O=C(CCNC(=O)c1ccc(Br)cc1)NCC1COc2ccccc2O1 (centres undefined)	2.9	-153.2	-41.5	-151.2	-23.1	0.8
CCCCCCNC(=O)CC(c1ccccc1)c1cc(Br)ccc1O (centres undefined)	17.8	29.4	55.4*	38.5	13.2	42.0
COC(=O)c1ccccc1NC(=O)CNCCc1ccc(OC)c(OC)c1	3.2	14.1	12.9	0.6	-4.7	1.9
COc1cc(CN2C[C@@H](CO)O[C@@H](n3cnc4c(Nc5ccccc5)ncnc43)C2)cc(OC)c1OC	-16.4	-14.5	9.5	11.9	-9.9	20.4
CCNc1nc(NCC)n2c(SCC(=O)Nc3cccc(Cl)c3)nnc2n1	-5.2	-13.9	-13.8	17.5	12.7	-9.6
C[C@H](CO)N1C[C@H](C)[C@@H](CN(C)C(=O)C2CCOCC2)Oc2ncc(Br)cc2C1=O	6.1	-3.9	4.3	-3.2	-16.2	-2.4
O=C(NC1CCCCCCC1)c1cc(COc2ccc3ncccc3c2)on1	-15.7	15.8	31.2	-10.3	13.1	51.8*
CC(C)OCCCn1c(SCC(=O)N2CCCC2=O)nc2ccccc2c1=O	7.1	1.6	-24.7	26.6	-11.6	0.9
COCCN(C(=O)CSc1ccc2c(c1)OCCO2)c1c(N)n(CC(C)C)c(=O)[nH]c1=O	-12.6	1.0	-6.2	-10.5	19.5	1.0
Cc1ccc(Sc2ccc(NC(=O)CCN3C(=O)NC4(CCCC4)C3=O)cc2)c(C)c1	-3.7	12.8	34.9	28.1	10.6	22.7
Cc1ccc(S(=O)(=O)N2CCC(C(=O)NC3CC(C)(C)NC(C)(C)C3)CC2)cc1C	-13.0	2.6	12.8	5.3	-12.2	14.9
CCCCN1C(=O)C(=O)N(CC(=O)c2cc(C)n(-c3cc(C)on3)c2C)C1=O	-4.6	1.3	-21.4	-10.6	-21.3	0.9
CC(=O)c1cccc(NC(=O)CNC(=O)Cc2ccccc2)c1	0.4	7.3	-0.5	5.8	3.1	6.0
C=CCNS(=O)(=O)NC(=O)C1=C(N2CCCC2)COC1=O	1.1	2.3	3.6	5.2	-2.4	0.0
Cc1cc(C)c2nc(NC(=O)c3ccc(OCC4CCCO4)cc3)sc2c1 (centres undefined)	-3.8	-107.9	-11.7	-134.7	7.3	52.8*
CCCNc1nc(N)nc(-c2cc(Cl)ccc2OC)n1	1.1	11.9	2.0	14.4	-5.8	11.8
COc1cccc2sc3cc(C#CC4(O)CCCCC4)ccc3c(=O)c12	-27.4	-209.6	-69.6	88.7*	13.3	12.6
CC1=NN(c2nc(N)nc(/C(C#N)=C/c3ccc([N+](=O)[O-])o3)n2)C(C)(C)C1	-69.2*	1.7	-0.7	102.1*	-6.4	70.8*
COC(=O)c1c(C)[nH]c(C(=O)C(C)OC(=O)C2CC(=O)N(c3ccc(C)cc3)C2)c1C (centres undefined)	7.5	-2.5	54.0*	33.9	6.1	24.1
SMILES	KKLEB tox	HIF-2a block	TROY NFkB inh	Peg3 promoter	CF NFkB inh	TWEAK-Fn14 inh
CC(C)(C)n1ncc2c(=O)n(CC(=O)N3CCc4ccccc43)cnc21	-3.9	-56.3	60.2*	-7.4	-2.3	58.8*
Cn1c(N)c(C(=O)COC(=O)c2cc(S(=O)(=O)N3CCOCC3)ccc2F)c(=O)n(C)c1=O	-10.4	-14.6	35.5	88.9*	-8.2	-15.7
CC1CCN(C(=O)c2cc3c(ccc4ccccc43)o2)CC1	-11.4	-52.8	41.3	-140.4	-25.9	60.8*
O=C(Nc1ccn(CCOC(=O)c2ccccc2)c(=O)n1)c1ccccc1	14.5	-2.9	54.1*	-35.9	-8.3	-10.3
Cc1ccc2nc(-c3cc(N)cc(N)c3)oc2c1	-26.0	61.5*	60.2*	-122.1	-3.3	62.5*
COC(=O)[C@]12CCCCC=C1N(Cc1ccc3c(c1)OCO3)C(=O)[C@H](CC(=O)N1CCSCC1)C2	nt	11.2	nt	nt	nt	nt
C[C@@H]1CN([C@@H](C)CO)C(=O)Cc2cc(NC(=O)Nc3ccc(C(F)(F)F)cc3)ccc2O[C@@H]1CN(C)S(=O)(=O)c1ccc(Cl)cc1	-5.3	-15.3	4.9	59.9*	26.2	39.4
CN1CCN(c2ccc(CNC(=O)C3Cc4c(-c5ccc(Cl)cc5)ccnc4O3)cc2)CC1 (centres undefined)	-3.1	2.4	-6.0	16.5	-8.8	-4.5
Cc1nn(-c2ccccc2)c(Cl)c1/C=N/NC(=O)c1cccc(S(=O)(=O)N2CCCC2)c1	-25.8	17.9	6.7	18.6	29.2	62.2*
N#Cc1c(-c2ccccc2)nc(SCc2ccc(Cl)cc2)[nH]c1=O	7.4	16.9	51.3*	4.8	1.9	-14.1
Cc1nn(-c2ccccc2)c(C)c1NC(=O)COC(=O)CCc1ccccc1	3.5	1.3	8.9	3.5	10.8	5.6
COc1ccc(C)cc1Nc1n[n+](-c2ccccc2)c(-c2ccc(OC)c(OC)c2OC)s1	-5.9	6.1	18.3	3.0	8.5	-16.0
NC(=O)c1ccc[n+]([C@H]2O[C@@H](COP(=O)([O-])OP(=O)(O)OC[C@H]3O[C@@H](n4cnc5c(N)ncnc54)[C@H](O)[C@@H]3O)[C@H](O)[C@@H]2O)c1	-5.5	-2.7	-3.8	-22.4	-0.2	-24.1
O=C(Nc1ccc(OCc2ccccc2)cc1)Nc1ccccc1C(=O)NCCCN1CCOCC1	-4.9	-104.8	-28.1	-44.6	-10.3	88.8*
CN1CCN(c2ccc(NC(=O)c3ccco3)cc2Cl)CC1	-0.8	-50.6	50.3*	-152.7	-5.2	39.1
CCOc1ccc(NC(=O)CN2C(=O)NC3(CCCCCC3)C2=O)cc1	6.9	13.4	-6.5	8.1	-11.7	-4.5
COc1cc(NC(=O)c2cccs2)c(C(=O)OCC(=O)c2cc(C)n(-c3ccc(F)cc3)c2C)cc1OC	-29.4	5.6	83.2*	-12.5	19.5	90.1*
COC(=O)/C=c1\sc2ncnn2c1=O	4.0	6.7	nt	11.9	8.0	74.1*
